# Key:
# Assay in all cases: PBM binding z-score (relative to random genomic background probes); higher = stronger binding; sequences stand for … in GC…GCGATTGACAGCGTAGAATGAAGG
# [1] = test system: RARb homodimer (NR concentration 270 nM)
# In short: (§1)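 Binding z-scores were set against random background probes. The data came from custom Agilent 4×180K protein-binding microarrays carrying double-stranded probes with 34-nt variable regions, incubated 1 h with ligand-free nuclear receptor dimers. Partner-specific antibodies detected binding, and scanned fluorescence was regression-normalized.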
# [2] = test system: RARg:RXRa (NR concentration 270 nM, RXRa partner concentration 90 nM)
# In short: as §1
# [3] = test system: RARg homodimer (NR concentration 270 nM)
# In short: as §1
# [4] = test system: RXRa DBDmut IVT, anti-RXR (DBD mutation: RXRa K156A/R161A, NR concentration 90 nM)
# In short: as §1
# [5] = test system: RXRa homodimer (NR concentration 180 nM)
# In short: as §1
# [6] = test system: THRa:RXRa (NR concentration 90 nM, RXRa partner concentration 90 nM)
# In short: as §1
# [7] = test system: THRa homodimer (NR concentration 90 nM)
# In short: as §1
# [8] = test system: VDR:RXRa (NR concentration 270 nM, RXRa partner concentration 90 nM)
# In short: as §1
# [9] = test system: VDR homodimer (NR concentration 270 nM)
# In short: as §1
Sequence,PBM binding z-score [1],PBM binding z-score [2],PBM binding z-score [3],PBM binding z-score [4],PBM binding z-score [5],PBM binding z-score [6],PBM binding z-score [7],PBM binding z-score [8],PBM binding z-score [9]
TCGAGTAGGTTCGTCGGGGCATTCAGCCAACATA,0.49,0.1,-0.361,2.31,0.365,0.871,0.192,1.79,2.33
ACTAGTTGGTCAGCTGCGGTCACACACAATTCGG,2.82,1.23,1.87,0.356,0.636,2.65,0.969,0.586,0.532
TCGAGTACGTTACCAATGGGGCATTCAGCTTTCT,0.0384,-0.336,-0.335,3.13,-0.358,-0.315,-0.201,0.458,1.2
CTCGAGAGGTCGGTTGAGGTGAGTATACGGATAA,1.99,2.11,2.3,1.57,2.06,5,1.39,2.59,1.16
GTACCAAGGTGAATATGTCGTTGATGAGTAGGCG,0.432,0.746,0.888,-0.0689,0.5,1.34,0.837,-0.0532,0.112
TCTAGTTGGTCAAAGGTCACCCACTCGAAATGCG,5.15,7.19,6.47,1.86,8.17,3.7,1.8,5.09,2.58
GCTGCTAGGTCAGGTTGGTAAGCTAACGGGTACG,2.26,2.6,3.55,0.418,1.02,1.7,0.477,–,0.193
TCTATTAGGTGATTAGGGCAACCGAAACAGCGGA,1.1,1.09,1.02,0.665,0.927,1.24,0.68,–,0.277
